Measured values from the supplement of paper PMC10849652.
About 7,900 targets were measured; listed, in parts, are those with a hit and a random draw of the rest. About 0.6% of all pairs of compound and target were hits.

compound: COC(=O)[C@H](CCSC)NC(=O)C1=C(C=C(C=C1)NC[C@H](CS)N)C2=CC=CC=C2; assay: log2 fold change, soluble protein after heating vs DMSO (PISA); higher = thermal stabilisation; K562 cells, 10 uM, 30 min; active = over 0.2 and 3.5 SD of the protein, either way, in both replicates (recomputed)
Procedure, shortened: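 K562 cells at 2×10^6 cells/mL were exposed to 10 μM compound for 30 min, then aliquots were heated for 3 min across 48°C-58°C, pooled, and extracted in PBS containing 0.5% NP-40 at 4°C. The supernatant after 21,000xg for 90 min was taken as soluble protein and measured by TMTpro 16plex LC-MS/MS with channel sums equalised. Thermal stability is reported relative to control samples, with values from duplicates. Fold changes are given on a log2 scale.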

UniProt Q86UP2, sequence (Q86UP2 whole entry, looked up): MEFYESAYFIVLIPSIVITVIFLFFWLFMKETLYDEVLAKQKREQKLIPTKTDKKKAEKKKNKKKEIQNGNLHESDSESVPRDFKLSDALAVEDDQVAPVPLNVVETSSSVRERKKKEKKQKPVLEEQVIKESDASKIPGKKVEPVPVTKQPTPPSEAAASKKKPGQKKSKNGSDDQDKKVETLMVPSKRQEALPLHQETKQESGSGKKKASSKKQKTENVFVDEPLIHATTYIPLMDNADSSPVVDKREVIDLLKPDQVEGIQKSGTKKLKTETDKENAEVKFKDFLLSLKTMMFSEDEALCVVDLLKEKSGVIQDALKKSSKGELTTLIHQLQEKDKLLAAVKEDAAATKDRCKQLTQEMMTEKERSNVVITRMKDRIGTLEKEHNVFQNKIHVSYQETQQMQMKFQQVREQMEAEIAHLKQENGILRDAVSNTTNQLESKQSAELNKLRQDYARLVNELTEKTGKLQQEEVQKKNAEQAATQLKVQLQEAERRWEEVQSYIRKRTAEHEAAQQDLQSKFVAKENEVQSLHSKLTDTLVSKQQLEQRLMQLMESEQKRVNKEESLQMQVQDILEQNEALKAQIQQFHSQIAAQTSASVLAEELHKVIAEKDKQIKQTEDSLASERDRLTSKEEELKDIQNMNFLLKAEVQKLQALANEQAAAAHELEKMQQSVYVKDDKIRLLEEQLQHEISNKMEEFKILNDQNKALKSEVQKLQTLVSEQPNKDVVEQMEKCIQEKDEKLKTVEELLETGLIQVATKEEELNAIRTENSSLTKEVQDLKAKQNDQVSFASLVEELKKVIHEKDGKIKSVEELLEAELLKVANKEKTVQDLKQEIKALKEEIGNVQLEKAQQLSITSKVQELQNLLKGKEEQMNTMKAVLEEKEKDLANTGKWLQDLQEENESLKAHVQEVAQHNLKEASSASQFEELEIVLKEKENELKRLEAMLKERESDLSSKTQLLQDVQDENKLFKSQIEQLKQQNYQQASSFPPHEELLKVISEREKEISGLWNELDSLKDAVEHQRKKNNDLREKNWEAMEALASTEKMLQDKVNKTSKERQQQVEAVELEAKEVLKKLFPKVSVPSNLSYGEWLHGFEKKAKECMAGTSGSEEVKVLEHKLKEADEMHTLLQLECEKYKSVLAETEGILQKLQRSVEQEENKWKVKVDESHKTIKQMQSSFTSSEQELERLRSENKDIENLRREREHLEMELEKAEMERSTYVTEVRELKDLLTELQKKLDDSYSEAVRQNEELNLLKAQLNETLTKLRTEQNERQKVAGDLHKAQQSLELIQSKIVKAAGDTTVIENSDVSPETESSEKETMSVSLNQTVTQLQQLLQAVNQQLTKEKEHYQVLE
UniProt Q9NQG6, sequence (Q9NQG6 whole entry, looked up): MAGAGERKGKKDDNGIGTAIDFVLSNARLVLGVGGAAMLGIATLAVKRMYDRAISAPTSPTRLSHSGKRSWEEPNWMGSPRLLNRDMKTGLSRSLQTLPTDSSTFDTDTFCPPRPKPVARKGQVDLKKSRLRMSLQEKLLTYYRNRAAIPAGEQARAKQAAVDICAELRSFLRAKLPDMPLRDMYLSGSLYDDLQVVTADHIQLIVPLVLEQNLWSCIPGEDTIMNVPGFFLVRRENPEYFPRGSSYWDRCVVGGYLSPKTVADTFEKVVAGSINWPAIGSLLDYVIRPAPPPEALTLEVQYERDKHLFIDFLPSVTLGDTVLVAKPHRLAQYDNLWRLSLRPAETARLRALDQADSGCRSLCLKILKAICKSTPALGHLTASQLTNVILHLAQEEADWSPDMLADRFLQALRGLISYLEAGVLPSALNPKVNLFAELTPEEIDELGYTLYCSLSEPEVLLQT
UniProt A8MWY0, sequence (A8MWY0 whole entry, looked up): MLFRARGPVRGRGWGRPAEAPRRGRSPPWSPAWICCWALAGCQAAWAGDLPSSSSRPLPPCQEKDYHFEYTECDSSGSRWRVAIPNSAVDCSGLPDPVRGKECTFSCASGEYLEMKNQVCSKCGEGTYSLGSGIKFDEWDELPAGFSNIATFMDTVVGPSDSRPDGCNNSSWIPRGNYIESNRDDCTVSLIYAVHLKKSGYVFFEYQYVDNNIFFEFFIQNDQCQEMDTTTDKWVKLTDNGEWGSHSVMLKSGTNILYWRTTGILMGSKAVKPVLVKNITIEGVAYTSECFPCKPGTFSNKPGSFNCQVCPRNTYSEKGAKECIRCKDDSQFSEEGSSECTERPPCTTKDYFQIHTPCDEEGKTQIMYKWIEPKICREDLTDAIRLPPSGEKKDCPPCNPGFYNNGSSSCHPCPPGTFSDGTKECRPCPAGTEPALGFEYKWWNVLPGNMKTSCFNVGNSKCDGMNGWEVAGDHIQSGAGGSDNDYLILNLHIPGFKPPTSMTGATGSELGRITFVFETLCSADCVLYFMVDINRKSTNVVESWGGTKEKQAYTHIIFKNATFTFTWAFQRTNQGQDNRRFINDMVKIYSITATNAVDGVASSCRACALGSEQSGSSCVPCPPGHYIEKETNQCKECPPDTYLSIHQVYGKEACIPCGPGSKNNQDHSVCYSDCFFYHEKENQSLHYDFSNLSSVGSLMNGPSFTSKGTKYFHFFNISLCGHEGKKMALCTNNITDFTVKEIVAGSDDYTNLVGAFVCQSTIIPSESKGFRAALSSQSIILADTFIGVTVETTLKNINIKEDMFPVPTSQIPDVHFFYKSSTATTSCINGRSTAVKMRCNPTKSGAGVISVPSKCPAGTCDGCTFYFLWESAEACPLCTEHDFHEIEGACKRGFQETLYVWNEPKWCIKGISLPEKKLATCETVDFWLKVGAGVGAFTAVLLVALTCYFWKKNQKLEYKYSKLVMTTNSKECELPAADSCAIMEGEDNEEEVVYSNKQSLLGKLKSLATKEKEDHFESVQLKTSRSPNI
UniProt P23276, sequence (P23276 whole entry, looked up): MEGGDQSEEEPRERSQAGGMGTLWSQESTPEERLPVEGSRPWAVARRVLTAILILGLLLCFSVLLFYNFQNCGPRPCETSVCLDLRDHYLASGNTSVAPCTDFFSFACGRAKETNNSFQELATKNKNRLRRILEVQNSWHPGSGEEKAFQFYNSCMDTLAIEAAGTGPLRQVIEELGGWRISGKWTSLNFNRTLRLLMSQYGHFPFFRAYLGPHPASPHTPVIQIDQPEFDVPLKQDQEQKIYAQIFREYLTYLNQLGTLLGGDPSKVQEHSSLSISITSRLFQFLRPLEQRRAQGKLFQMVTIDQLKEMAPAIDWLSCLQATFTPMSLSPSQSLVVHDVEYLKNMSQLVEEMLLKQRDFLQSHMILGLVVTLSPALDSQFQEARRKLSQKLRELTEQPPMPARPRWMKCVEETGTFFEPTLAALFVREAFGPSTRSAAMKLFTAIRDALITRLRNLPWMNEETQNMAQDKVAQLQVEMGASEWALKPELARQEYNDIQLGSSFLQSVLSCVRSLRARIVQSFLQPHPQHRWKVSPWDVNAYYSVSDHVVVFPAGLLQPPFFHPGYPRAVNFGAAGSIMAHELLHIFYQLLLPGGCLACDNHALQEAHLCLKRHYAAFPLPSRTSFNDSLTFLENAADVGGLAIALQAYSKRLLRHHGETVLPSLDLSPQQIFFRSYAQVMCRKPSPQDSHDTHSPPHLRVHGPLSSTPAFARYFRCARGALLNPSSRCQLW
UniProt Q8IYU8, sequence (Q8IYU8 whole entry, looked up): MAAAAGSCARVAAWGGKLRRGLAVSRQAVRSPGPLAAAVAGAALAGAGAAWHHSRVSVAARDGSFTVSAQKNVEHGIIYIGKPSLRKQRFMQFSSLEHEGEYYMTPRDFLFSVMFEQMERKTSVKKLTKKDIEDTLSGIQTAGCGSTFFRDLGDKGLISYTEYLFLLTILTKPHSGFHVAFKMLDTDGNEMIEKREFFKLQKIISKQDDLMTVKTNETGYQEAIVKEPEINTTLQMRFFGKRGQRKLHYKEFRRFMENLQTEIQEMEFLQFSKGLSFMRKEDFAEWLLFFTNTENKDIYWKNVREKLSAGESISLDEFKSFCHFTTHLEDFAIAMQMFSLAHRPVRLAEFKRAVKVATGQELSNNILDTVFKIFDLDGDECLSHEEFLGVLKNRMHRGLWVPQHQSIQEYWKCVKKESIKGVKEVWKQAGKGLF
UniProt Q9UHB6, sequence (Q9UHB6 whole entry, looked up): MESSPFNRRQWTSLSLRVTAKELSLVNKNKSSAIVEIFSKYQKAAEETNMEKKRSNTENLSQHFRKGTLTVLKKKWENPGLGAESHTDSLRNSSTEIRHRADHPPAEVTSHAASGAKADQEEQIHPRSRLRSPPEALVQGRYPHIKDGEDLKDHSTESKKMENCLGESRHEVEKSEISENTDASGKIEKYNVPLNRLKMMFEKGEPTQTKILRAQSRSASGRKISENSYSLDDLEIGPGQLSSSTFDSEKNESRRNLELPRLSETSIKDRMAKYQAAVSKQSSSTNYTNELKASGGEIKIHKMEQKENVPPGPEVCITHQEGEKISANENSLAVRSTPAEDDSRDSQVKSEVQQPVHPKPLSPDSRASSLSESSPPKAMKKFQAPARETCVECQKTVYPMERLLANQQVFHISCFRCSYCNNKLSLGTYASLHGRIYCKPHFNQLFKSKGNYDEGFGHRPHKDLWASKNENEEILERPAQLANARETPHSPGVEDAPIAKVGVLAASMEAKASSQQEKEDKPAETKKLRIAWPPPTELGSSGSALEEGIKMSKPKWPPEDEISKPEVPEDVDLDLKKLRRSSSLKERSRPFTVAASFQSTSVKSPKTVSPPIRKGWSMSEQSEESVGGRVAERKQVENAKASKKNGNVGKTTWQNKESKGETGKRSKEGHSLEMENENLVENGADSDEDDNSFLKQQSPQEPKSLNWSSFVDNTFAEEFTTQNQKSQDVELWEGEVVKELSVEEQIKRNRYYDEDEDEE
UniProt P33947, sequence (P33947 whole entry, looked up): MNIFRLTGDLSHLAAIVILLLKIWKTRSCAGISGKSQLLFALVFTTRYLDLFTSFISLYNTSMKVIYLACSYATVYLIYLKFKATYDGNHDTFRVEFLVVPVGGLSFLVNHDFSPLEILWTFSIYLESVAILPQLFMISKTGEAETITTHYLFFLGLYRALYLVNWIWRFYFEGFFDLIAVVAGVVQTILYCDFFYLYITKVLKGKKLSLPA

log2 fold change, inactive:
IWS1 (UniProt Q96ST2) -0.127
LUC7L2 (UniProt Q9Y383) 0.03
MARK3 (UniProt P27448) 0.033
MIEF1 (UniProt L0R8F8) 0.015
KIF11 (UniProt P52732) -0.055
LPIN3 isoform 2 (UniProt Q9BQK8) -0.012
INPP5B (UniProt P32019) 0.141
LNPEP (UniProt Q9UIQ6) 0.012
KDM1A isoform 2 (UniProt O60341) -0.032
IPO13 (UniProt O94829) 0.033
MIEF1 (UniProt Q9NQG6) -0.018
KDELR2 (UniProt P33947) 0.023
KTN1 (UniProt Q86UP2) -0.053
KHDRBS1 (UniProt Q07666) -0.05
KSR1 (UniProt Q8IVT5) 0.012
LUC7L3 (UniProt O95232) -0.003
LAMP2 (UniProt P13473) 0.062
MED1 (UniProt Q15648) 0.033
MICU2 (UniProt Q8IYU8) -0.044
ILK (UniProt Q13418) 0.06
KIF13A (UniProt Q9H1H9) 0.034
KIF3A (UniProt Q9Y496) 0.005
KDM5D isoform 3 (UniProt Q9BY66) -0.05
KIAA1324L (UniProt A8MWY0) 0.006
MIER1 isoform 12 (UniProt Q8N108) 0.017
MIA2 (UniProt Q96PC5) 0.037
LIMA1 isoform 4 (UniProt Q9UHB6) 0.01
METTL18 (UniProt O95568) -0.176
KIF21A isoform 4 (UniProt Q7Z4S6) -0.072
LUC7L (UniProt Q9NQ29) 0.022
KEL (UniProt P23276) 0.03
LEO1 (UniProt Q8WVC0) -0.082
LARP4 isoform 4 (UniProt Q71RC2) -0.014
MFF (UniProt Q9GZY8) 0.092
MFN1 (UniProt Q8IWA4) 0
MCL1 (UniProt Q07820) 0.047
LYN (UniProt P07948) 0.038
ILVBL (UniProt A1L0T0) 0.019
KCTD2 (UniProt Q14681) 0.082
